Source: PubChem BioAssay (National Center for Advancing Translational Sciences (NCATS))
Compounds with a hit are over-represented: about 10% of the library has one in this group of screens.
IMPase cell inh: qHTS Assay for Identifying the Cell-Membrane Permeable IMPase Inhibitors | Inositol monophosphatase 1 (Rattus norvegicus), P97697 | CHO-M1 cells, IP1 accumulation, HTRF TR-FRET ratio | inhibition (IP1 accumulation), % at 46.1 µM | 120,000 tested, under 10 active; active means well fitted curve in the direction sought with a large enough effect in the signal ratio, not every such curve was filed as active; inconclusive means small, poorly fitted or top-dose-only effect, or a change in a side signal; inactive means no such curve, though single readings can be large or run the other way; the % refers to the signal ratio;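 further: cells stimulated with carbachol in lithium chloride buffer; plate controls were DMSO basal wells for no effect and reference inhibitor wells for full effect; higher means more IMPase inhibition seen as more IP1 and lower FRET ratio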
Target sequence (P97697 whole entry, looked up): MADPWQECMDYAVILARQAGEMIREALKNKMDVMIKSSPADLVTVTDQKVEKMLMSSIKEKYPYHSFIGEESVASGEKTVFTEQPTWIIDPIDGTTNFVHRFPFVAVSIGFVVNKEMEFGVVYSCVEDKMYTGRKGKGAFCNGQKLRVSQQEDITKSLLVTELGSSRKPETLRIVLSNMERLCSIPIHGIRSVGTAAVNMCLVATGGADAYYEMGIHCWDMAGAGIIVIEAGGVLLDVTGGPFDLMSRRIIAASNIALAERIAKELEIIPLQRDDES
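CHO-M1 cells (CHO stably expressing M1 receptor), compound up to 46 uM final, stimulated with carbachol (50 uM as added) in buffer with 50mM LiCl, pH 7.4, 30 min at 37C. Cytosolic IP1 read by TR-FRET; AC50 from Hill fits.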
PNC assembly inh: High Content Assay for Compounds that inhibit the Assembly of the Perinucleolar Compartment | activity change (PNC), negative = inhibition, % at 10 µM | PC3M PTB-GFP, PNC prevalence imaging, 16 h; stronger effect = lower value | 3.1% of 140,000 active;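 active means readout at or below -70, meaning at least 70% loss of cells showing the perinucleolar compartment, a nuclear body marking cancer cells; inconclusive means readout between -30 and a set limit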;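 further: plate controls were DMSO wells for no effect and camptothecin positive control wells for full effect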
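Compounds are pinned in duplicate onto adhered PC3M cells stably expressing GFP-tagged PTB and incubated 16 h at 37 C. Cells are then fixed, nuclei stained with Hoechst, and PNC-positive cells counted.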
ALDH1A1 inh: qHTS Assay for Inhibitors of Aldehyde Dehydrogenase 1 (ALDH1A1). Purified ALDH1A1, NADH fluorescence, propionaldehyde substrate. Potency, µM (doses to about 75.3 µM), for inactives: at the top dose activity, negative = inhibition, usual class: inhibitors. 7.3% of 220,000 active;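 further: potency means the concentration at half of the fitted maximal effect; plate controls were no enzyme wells and a reference inhibitor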
LMNA splice mod: qHTS Assay for Modulators of Lamin A Splicing; 0.01% of 200,000 active; HeLa LMNA splicing GFP/RFP minigene ratio, 48 h; Potency, µM (doses to about 46.1 µM), for inactives: at the top dose ratio change, negative = inhibition, usual class: inhibitors; AID 1487, 2009; active means well fitted inhibition curve with a large enough effect in the signal ratio, with a control signal flat, not every such curve was filed as active; inconclusive means small, poorly fitted or top-dose-only effect, or effect the other way, or a change in a side signal; the % refers to the signal ratio; further: potency means the concentration at half of the fitted maximal effect
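S3 HeLa stable clones carrying a lamin A-EGFP splicing minigene plus DsRed2 were seeded at 600 cells/well in Opti-MEM with 2% FBS, pin-dosed and incubated 48 h at 37°C. Acumen cytometry (488 nm) gave the GFP/RFP total-intensity ratio.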
KinaseGlo FLuc: Counterscreen for Luciferase (Kinase-Glo TM) Inhibition; Potency, µM (doses to about 38.3 µM), for the others: top-dose activity change, negative = inhibition, most hits filed as inhibitors; Luciferin 4-monooxygenase (Photuris pensylvanica), Q27757; 0.28% of 200,000 active; Kinase-Glo luciferase, ATP luminescence, 8 min; active means well fitted inhibition curve with a large enough effect; inconclusive means small, poorly fitted or top-dose-only effect; further: potency means the concentration at half of the fitted maximal effect; nearly all actives have a fitted effect of over 60% in size
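Recombinant Kinase-Glo luciferase, 10 uM ATP (linear range), luciferin; imidazole pH 7.2 / KCl / MgCl2 / Tween / BSA buffer; 8 min RT; luminescence.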
HPGD block: qHTS Assay for Inhibitors of HPGD (15-Hydroxyprostaglandin Dehydrogenase) | 15-hydroxyprostaglandin dehydrogenase [NAD(+)] (Homo sapiens), P15428 | purified HPGD, NADH fluorescence kinetic, PGE2 substrate | Potency, µM, inactives show at the top dose activity change, negative = inhibition, most hits filed as inhibitors | 4.3% of 150,000 active; further: potency means the concentration at half of the fitted maximal effect
Target sequence (P15428 whole entry, looked up): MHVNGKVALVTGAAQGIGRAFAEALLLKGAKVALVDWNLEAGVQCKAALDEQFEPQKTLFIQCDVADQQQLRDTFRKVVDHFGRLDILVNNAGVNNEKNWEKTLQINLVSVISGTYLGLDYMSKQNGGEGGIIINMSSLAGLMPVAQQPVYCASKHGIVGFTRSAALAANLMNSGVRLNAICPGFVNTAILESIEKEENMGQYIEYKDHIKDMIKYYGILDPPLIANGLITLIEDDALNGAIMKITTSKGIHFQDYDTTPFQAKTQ
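20 nM HPGD preincubated 15 min at room temperature with compound in 50 mM Tris-HCl pH 8, 0.01% Tween 20. Started with 1 mM NAD+ and 30 uM prostaglandin E2; NADH fluorescence (360/450 nm) read 5 times over 30-s intervals, last minus first.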
* hit, by the source's call; [ ] = remark or other dose. Unless noted, the call rests on the fitted dose curve; in most records, active means well fitted inhibition curve with a large enough effect (not every such curve was filed as active); inconclusive means small, poorly fitted or top-dose-only effect, or another doubt; inactive means no such curve, though single readings can be large or run the other way. Unless noted, on the % scale 0 is the no-effect control and ±100 the full control effect.

For COc1ccc(-c2nc(C)c(CCNC(=O)c3ccc(F)c(F)c3)s2)cc1 the results were LMNA splice mod -0.2%[46 µM].
Screening COc1ccc(S(=O)(=O)NC2CCCCC2)cc1-n1cnnn1 returned ALDH1A1 inh 1.58µM*, LMNA splice mod -19.1%[46 µM] and KinaseGlo FLuc -1.1%.
Screening COc1ccc(C2=C(C)C(N3CCC(C(=O)Nc4ccc(F)cc4C)CC3)=NS2(=O)=O)cc1 returned LMNA splice mod -14.0%[46 µM].
`CCN1CCN(c2ncnc3c2oc2nc(C(C)C)c4c(c23)CCC4)CC1` gave IMPase cell inh -2.9, PNC assembly inh inconclusive, ALDH1A1 inh -2.5%, LMNA splice mod 7.8%, KinaseGlo FLuc -2.4% and HPGD block -0.3%.
`CCC1=C2CC[C@H]3C(=O)N(c4ccccc4)C(=O)[C@H]3[C@H]2[C@@]2(C)C(=O)N(CC(=O)OC)C(=O)N2C1=O` gave ALDH1A1 inh -12.0%, KinaseGlo FLuc -6.4% and HPGD block -6.3%.
For COc1cc(/C=C(\NC(=O)c2ccccc2)C(=O)Nc2cccc(O)c2)c([N+](=O)[O-])cc1OC the results were IMPase cell inh 1.5, PNC assembly inh 13.3, ALDH1A1 inh -13.2%, LMNA splice mod 1.2%, KinaseGlo FLuc -2.0% and HPGD block -8.4%.
O=C(CSc1nnc(SCc2ccc(Cl)cc2)s1)N/N=C/c1c[nH]c2ccccc12 was read as PNC assembly inh -82.5*, ALDH1A1 inh -1.3%, LMNA splice mod 0.1%, KinaseGlo FLuc -5.5% and HPGD block -18.1%.
O=C(CCN1C(=O)C2C3C=CC(C3)C2C1=O)N1CCN(c2ccccc2Cl)CC1 (stereo not given) was read as IMPase cell inh -0.5, PNC assembly inh inconclusive, ALDH1A1 inh 2µM*, LMNA splice mod 8.3%, KinaseGlo FLuc -3.5% and HPGD block -6.7%.
For Cn1c(=O)c2c(n3c4ccccc4nc13)NC(=O)CC2c1ccccc1F (stereo not given) the results were LMNA splice mod -13.6%[46 µM].
For CCOc1ccc(S(=O)(=O)NCCc2csc3nc(-c4cccc(C)c4)nn23)cc1 the results were LMNA splice mod -2.8%[46 µM].
Screening O=C(NCCc1ccccn1)c1cccc(S(=O)(=O)N2CCc3ccccc32)c1 returned ALDH1A1 inh 20µM* and KinaseGlo FLuc -1.2%.
For Cc1ccc2nc(SCc3nnc(-c4cccs4)o3)[nH]c2c1 the results were IMPase cell inh 2.2, PNC assembly inh inconclusive, ALDH1A1 inh 22.4µM*, LMNA splice mod -2.3%, KinaseGlo FLuc -0.8% and HPGD block 31.6µM*.
CCOC(=O)c1nnn(-c2nonc2-n2cccc2)c1CN1CCCCC1 was read as IMPase cell inh 1.9, PNC assembly inh 17.8, ALDH1A1 inh 5.9%, LMNA splice mod 19.2%, KinaseGlo FLuc -2.1% and HPGD block -23.5%.
`COc1ccc(C(=O)O/N=C(\C)c2nccs2)cc1` gave ALDH1A1 inh inconclusive and KinaseGlo FLuc 12.6µM*.
N#Cc1nccnc1S(=O)(=O)c1cccs1 was read as ALDH1A1 inh 0.447µM* and LMNA splice mod inconclusive.
